The results in this text go back to PubChem BioAssay AID1986 (Sanford-Burnham Center for Chemical Genomics, 2009).

The structures appear in SMILES notation. Hit rate of the full screen: of about 290,000 compounds, about 890 (0.31%) were called active. The sample holds actives, similar compounds and a random draw of the others, so the mix is not that of the screen. Cut-off read from the data, not from the text of the source: active = inhibition mostly above about 52% (no sharp cut-off); inactive = mostly below about 76%.

This assay in a line: cell-free HIV fusion peptide-binding blockers – biochemical, uHTS, fluorescence dequenching, primary screen (AID 1986). Conditions: 30 min, stronger effect = higher value.
Where [1] appears, read: measured here: repeat confirmation average inhibition, at 18.6 µM.

As a reminder, the inhibition is the relative decrease from the control value, in per cent. Consider `O=C(O)c1ccc(Cl)c2c1C1C=CCC1C(c1ccccn1)N2` (configuration not stated), for which, for the setting “at 20 µM”, the inhibition is -3.1% (inactive). On to `Cn1nnnc1SCc1ccccc1F`, for which, under “at 20 µM”, the inhibition was 2.4% (inactive). `COc1ccc2cc3[n+](cc2c1OC)CCc1cc2c(cc1-3)OCO2`: for the setting “at 20 µM”, the inhibition is -1.4% (inactive). Take `Cc1ccccc1N=Nc1ccc(O)c2ncccc12`: the inhibition (at 20 µM) is -1.3% (inactive).

As for `CC(C)(C)c1cc(C(=O)C[n+]2ccc(C(=O)NCCCO)cc2)cc(C(C)(C)C)c1O`, the inhibition (at 20 µM) was -4% (inactive). Take `Cc1cccc(NC(=O)CN2C(=O)N/C(=C\c3ccc(-c4cccc(C(=O)O)c4)o3)C2=O)c1`: where the note is “at 20 µM”, the inhibition is 40.3% (inactive). Turning to `O=C(Nc1cccc(S(=O)(=O)N2CCCCC2)c1)c1ccccc1NS(=O)(=O)c1ccc(F)cc1`, the inhibition is 58% (inactive) (at 20 µM) and 26% under setting [1].

Regarding `COc1ccccc1CC(=O)Nc1cccc2c1CCCC2`, the inhibition (at 20 µM) is -2.5% (inactive). `Cc1cc2nc(-c3ccc(SCc4ccc(C(=O)O)cc4)nc3)[nH]c2cc1C`: the inhibition (at 20 µM) was 56.9% (active). Consider `CN1C2C=C(N(CCc3ccccc3)C(=O)c3ccc(Cl)cc3)CC1CC2` (configuration not stated), for which, under “at 20 µM”, the inhibition was -0.4% (inactive). Regarding `CC1=C(C#N)C(=O)NC(=O)/C1=C/c1ccc(-c2ccc(S(N)(=O)=O)cc2)o1`, the inhibition (at 20 µM) was 46.5% (inactive).

In the case of `O=c1c(-c2ccccc2)coc2c(CN3CCCCC3)c(O)ccc12`, the inhibition (at 20 µM) is 0.2% (inactive). As for `CC(C)c1ccc(S(=O)(=O)/N=C2/C=CC(=O)c3ccccc32)cc1`, the inhibition (at 20 µM) was 3.8% (inactive).

Consider `Oc1ccc(N=C/C=C/c2cccc(Br)c2)cc1-c1nc2ccccc2s1`, for which the inhibition is, setting by setting: (at 20 µM) 61.8% (inactive); under setting [1], 5.5%.

On to `COc1cccc(NC(=O)Cn2nnc(C(=O)Nc3cc(Cl)ccc3OC)c2N)c1`, for which the inhibition (at 20 µM) was 1.3% (inactive). On to `Cn1cccc1/C=C1\SC(=S)N(NC(=O)c2ccccc2O)C1=O`, for which the inhibition reads like this: (at 20 µM) 66.2% (inactive); under setting [1], 25.2%. For the compound `O=C(NCCCn1ccnc1)C(=O)Nc1ccccc1`, the inhibition (at 20 µM) is 0.2% (inactive). As to `Cn1nc(C(F)(F)F)cc1-c1ccc(/C=C(\C#N)C(=O)c2cccc(C(F)(F)F)c2)s1`, the inhibition (at 20 µM) is 55.2% (active).

Regarding `COC/C=C/C1=CC2=CC(=O)C(C)(OC(=O)CCC(=O)OC)C(=O)C2=CO1` (configuration not stated), the inhibition (at 20 µM) is 45% (inactive).

With `CCCC1C2CN(C(C)C)CC=C2C(C#N)=C(N)C1(C#N)C#N` (configuration not stated), for the setting “at 20 µM”, the inhibition is -3.6% (inactive). Same read-out and setting: the same measure for `O=C1S/C(=C\C=C\c2ccco2)C(=O)N1c1ccc(O)cc1`: 78.1% (active). Consider `COc1cccc(-c2noc(CCCC(=O)Nc3ccc(C(N)=O)cc3)n2)c1`, for which the inhibition (at 20 µM) is 0.5% (inactive). In the case of `COC(=O)Cn1ncc(N2C3CC(CC(C)(C)C3)C2C)c(Cl)c1=O` (configuration not stated), where the note is “at 20 µM”, the inhibition was 1.1% (inactive).

As for `CC1=NN(c2ccc(C)cc2)C(=O)/C1=C/c1ccc(-c2cc([N+](=O)[O-])ccc2O)o1`, where the note is “at 20 µM”, the inhibition is 45.2% (inactive). In the case of `O=C1N/C(=N\S(=O)(=O)Cc2ccccc2)S/C1=C/c1cc([N+](=O)[O-])ccc1O`, the inhibition (at 20 µM) is 69.6% (active). Same read-out and setting: the same measure for `Cc1cc(C)c(/C=N/n2c(C)cc(C)c(C#N)c2=O)c(C)c1`: -2.5% (inactive). As for `O=C1/C(=C\c2ccc(Br)cc2)SC(=S)N1NS(=O)(=O)c1ccccc1`, the inhibition is, setting by setting: (at 20 µM) 67.6% (inactive); under setting [1], 0.2%. On to `CC1=C(C(=O)NC2CCCc3c2cnn3-c2cccc(C)c2C)OCCO1` (configuration not stated), for which the inhibition (at 20 µM) was -0.2% (inactive).

Turning to `Cc1ccc(N2CC(C(=O)Nc3nnc(SCC(=O)NCC4CCCO4)s3)CC2=O)cc1` (configuration not stated), for the setting “at 20 µM”, the inhibition is 0.9% (inactive). `CC1=NN(C(=O)c2ccccc2C)C(O)(c2ccc(Cl)cc2)C1` (configuration not stated): for the setting “at 20 µM”, the inhibition is -2.2% (inactive). Take `Cc1ccccc1SCC(=O)Nc1cccc(C#N)c1`: the inhibition (at 20 µM) is 8.4% (inactive). For `CCC1=NN2C(=N)/C(=C\c3cccn3-c3ccc(C)c(C)c3)C(=O)N=C2S1`, the inhibition (at 20 µM) is 35.7% (inactive). Still for that read-out and setting: to `CC1=Nc2nc(N3CCCCC3)c(C#N)c3c4c(nc(c23)N1)N(c1ccc(C(C)C)cc1)C(=O)C4` belongs 63.9% (active); to `O=C(NN1C(=O)/C(=C/C=C/c2ccccc2)SC1=S)c1ccncc1`, 16.6% (inactive); to `Cc1c(N=C2N=C(NC(=O)NC(C)(C)C)c3ccccc32)c(=O)n(-c2ccccc2)n1C`, -0.2% (inactive). In the case of `CCCCc1ccc(-c2csc(/C(C#N)=C/c3ccc(C)o3)n2)cc1`, the inhibition (at 20 µM) was 0.2% (inactive).

With `O=Cc1ccc(-c2nc3ccccc3s2)o1`, the inhibition (at 20 µM) is 1.2% (inactive). In the case of `COC(=O)c1cnn(-c2ccc(F)cc2F)c1/C=N/NC(N)=S`, for the setting “at 20 µM”, the inhibition is -1.1% (inactive). Consider `O=C(N=c1ccn(-c2nc3ccccc3nc2NS(=O)(=O)c2ccc(Cl)cc2)cc1)c1ccccc1Cl`, for which the inhibition (at 20 µM) is 102% (active).

As for `O=C(Nc1ccc([N+](=O)[O-])cc1)N1CCCCCC1`, the inhibition (at 20 µM) is -1.7% (inactive). Turning to `CN(C)c1ncnc(N(C)C)c1[N+](=O)[O-]`, the inhibition (at 20 µM) was -2.4% (inactive). Consider `O=C(O)CCCN1C(=O)/C(=C\c2ccc(-c3nc4ccccc4s3)o2)SC1=S`, for which, where the note is “at 20 µM”, the inhibition is 69.3% (active). Consider `CCCOc1cccc(C(=O)N(Cc2ccc(OC)c(OC)c2)C2CCS(=O)(=O)C2)c1` (configuration not stated), for which the inhibition (at 20 µM) is 1% (inactive). Consider `CC(C)(Oc1ccc(Cl)cc1)C(=O)Nc1ccncc1`, for which the inhibition (at 20 µM) is -1.9% (inactive). For `Cc1cc(/C=C(\C#N)c2nc3ccccc3[nH]2)c(C)n1C`, the inhibition (at 20 µM) is 54% (active).

In the case of `COc1ccc(OC)c(/C=c2\sc3nc(-c4cccs4)nn3c2=O)c1`, the inhibition was 60.9% (active) (at 20 µM) and 58% under setting [1].

With `COc1ccc(NC(=O)CSc2nncc3ccccc23)cc1`, for the setting “at 20 µM”, the inhibition was -1.5% (inactive).

As for `COC(=O)c1ccc(N)cc1O`, where the note is “at 20 µM”, the inhibition was -0.9% (inactive). Consider `O=C(NC(=S)Nc1ccc(CN2CCCCC2)cc1)c1ccco1`, for which the inhibition (at 20 µM) is 0.8% (inactive). For the compound `O=C(NCCCCc1ccccc1)C1CCCC1`, the inhibition (at 20 µM) is -0.4% (inactive). Take `CCOC(=O)c1c(/N=C/C2=C(O)CC(C)(C)CC2=O)sc(C)c1C`: the inhibition (at 20 µM) is 1.6% (inactive).

For the compound `Oc1[nH]c2ccccc2c1N=Nc1ccccc1`, the inhibition (at 20 µM) is 146% (inactive).
